Five compounds from PubChem BioAssay can be followed below.

One assay concerns the target Albumin (Bos taurus) (UniProt P02769). The experiment in a line: compounds binding labelled BSA control protein – biochemical, small-molecule microarray, Alexa647 label, 635/667 nm fluorescence, artefact control for SMM control protein annotation, profiling panel (AID 1118).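 Further: score merges 667 nm emission intensity and signal-to-noise per printed compound spot.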 The note with it: BSA-A647 binding, fluorescence 635 nm, higher = more signal.
Assay [1] is described as follows: probe aXIP binding to arrayed compounds – biochemical, NeuroSMM set, 635/667 nm fluorescence, primary screen (AID 1119).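 Further: probe is the protein aXip251-270 applied at 1 µg/mL to compound-printed slides; binding of probe to printed compounds measured as 667 nm fluorescence plus signal to noise.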 To be noted: small-molecule microarray, higher = more signal, called active from +8 up or from −8 down.
Assay [2] can be described thus: probe aNOTCH3 binding on compound microarray – biochemical, small-molecule microarray, 635/667 nm fluorescence, primary screen (AID 1120).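 Further: probe is a biotin-tagged antibody raised against NOTCH3 rather than NOTCH3 protein; score merges spot fluorescence near 667 nm with spot signal to noise.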 To be noted: higher = more signal.
Assay [3] in a line: probe aNOTCH2 binding on compound microarray – biochemical, small-molecule microarray, 635/667 nm fluorescence, primary screen (AID 1121).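 Further: score merges feature fluorescence read at 667 nm with its signal to noise.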 To be noted: higher = more signal.
The target of assay [4] is Carbonic anhydrase 2 (Homo sapiens) (UniProt P00918). As to the kind of experiment: compounds binding carbonic anhydrase 2 – biochemical, small-molecule microarray, Alexa647-labelled CAII, profiling panel (AID 1122). To be noted: CAII-A647 binding fluorescence, higher = more signal.
The nature of assay [5]: COS7 lysate on small-molecule microarray, probe aHis, 635 nm (AID 1123).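 Further: z-score combines 667nm fluorescence intensity with signal-to-noise per printed compound spot.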 The note with it: COS7 cell lysate, fluorescence, higher = more signal.
Assay [6] can be described thus: probe aLAP1 signal on lysate-treated microarray – cell lysate, small-molecule microarray, COS7 lysate, primary screen (AID 1124).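 Further: lysate comes from COS7 cells expressing LAP1 and is applied at 0.3 µg/mL; score merges spot fluorescence near 667 nm with signal-to-noise over triplicate slides.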 The note with it: probe aLAP1, fluorescence, higher = more signal.
The subject of the next assay is Sam68 (KHDRBS1). The experiment in a line: compounds binding KHDRBS1 protein – biochemical, small-molecule microarray, 635 nm fluorescence, primary screen (AID 1125).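 Further: score merges 667 nm channel intensity with signal to noise over triplicate slides.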 To be noted: higher = more signal.
Assay [7] deals with Chordin-like protein 2 (CHRDL2). The experiment in a line: compounds binding chordin-like 2 – biochemical, small-molecule microarray, 635 nm fluorescence, primary screen (AID 1126).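 Further: printed compound slides probed with Chrdl2 protein at 4 µg/mL for 1 h at 4 C; score merges 667 nm emission intensity with signal to noise over three replicate slides.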 To be noted: fluorescence 635 nm, higher = more signal.
Assay [8] concerns the target Concanavalin-A (Canavalia ensiformis) (UniProt P02866). As to the kind of experiment: compounds binding concanavalin A lectin – biochemical, small-molecule microarray, Alexa647 label, 635 nm, artefact control for SMM control protein annotation, primary screen (AID 1127).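 Further: z combines 667 nm emission intensity with signal-to-noise across three replicate slides.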 To be noted: ConA-A647 binding fluorescence, higher = more signal.
Assay [9] is described as follows: compounds binding Alexa647 anti-His antibody – biochemical, small-molecule microarray, 635 nm fluorescence, artefact control for SMM control protein annotation, primary screen (AID 1128).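 Further: score merges feature fluorescence with signal-to-noise for each printed compound spot.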 The note with it: higher = more signal.
Assay [10] has as its system Human papillomavirus type 1a E7 protein (residues 1-88). As to the kind of experiment: HPV1a E7 small-molecule binders, primary screen, biochemical, small-molecule microarray, residues 1-88, 635 nm (AID 1129). The note with it: small-molecule microarray binding, fluorescence 635 nm; higher = more signal.
In assay [11] the target is Focal adhesion kinase 1 (Homo sapiens) (UniProt Q05397). The experiment in a line: PTK2 protein binding on printed compound slides – biochemical, small-molecule microarray, 635/667 nm fluorescence, BSA, DTT, primary screen (AID 1130).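 Further: composite of spot emission at 667 nm and signal to noise over triplicate slides.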 The note with it: 635 nm fluorescence, higher = more signal.
Focal adhesion kinase 1 (Homo sapiens), sequence (Q05397 whole entry, looked up): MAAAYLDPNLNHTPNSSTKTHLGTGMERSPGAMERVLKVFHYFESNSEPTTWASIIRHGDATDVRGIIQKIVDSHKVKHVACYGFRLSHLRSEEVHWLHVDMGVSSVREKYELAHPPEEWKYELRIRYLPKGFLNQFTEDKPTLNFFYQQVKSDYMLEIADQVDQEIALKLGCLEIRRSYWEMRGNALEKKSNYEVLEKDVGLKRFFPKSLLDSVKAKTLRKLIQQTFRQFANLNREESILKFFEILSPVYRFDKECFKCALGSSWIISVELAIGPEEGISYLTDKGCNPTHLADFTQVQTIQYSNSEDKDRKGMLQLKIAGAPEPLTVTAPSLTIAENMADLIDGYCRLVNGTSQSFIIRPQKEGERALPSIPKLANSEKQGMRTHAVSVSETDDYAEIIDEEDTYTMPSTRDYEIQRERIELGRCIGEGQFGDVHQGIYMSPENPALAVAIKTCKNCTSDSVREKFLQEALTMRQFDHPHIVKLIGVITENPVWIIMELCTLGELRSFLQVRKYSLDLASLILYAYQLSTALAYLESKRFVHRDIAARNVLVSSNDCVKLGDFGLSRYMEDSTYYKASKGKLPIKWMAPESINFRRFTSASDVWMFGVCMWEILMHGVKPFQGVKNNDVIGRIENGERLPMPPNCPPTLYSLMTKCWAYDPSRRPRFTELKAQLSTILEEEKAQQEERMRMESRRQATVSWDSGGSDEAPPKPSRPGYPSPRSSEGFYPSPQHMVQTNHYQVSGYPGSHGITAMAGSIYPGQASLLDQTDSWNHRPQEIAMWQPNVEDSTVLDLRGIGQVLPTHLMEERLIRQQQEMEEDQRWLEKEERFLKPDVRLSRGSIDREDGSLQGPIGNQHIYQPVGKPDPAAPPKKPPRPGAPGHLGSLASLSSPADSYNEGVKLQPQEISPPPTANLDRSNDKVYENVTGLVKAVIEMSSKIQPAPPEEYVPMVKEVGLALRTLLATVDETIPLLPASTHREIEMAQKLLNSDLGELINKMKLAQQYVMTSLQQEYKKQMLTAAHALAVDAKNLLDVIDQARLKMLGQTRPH
For assay [12], the system named is Fibrinogen (Alexa647-labelled). As to the kind of experiment: Alexa647-fibrinogen binding to printed small molecules – biochemical, small-molecule microarray, 635/667 nm fluorescence, artefact control for SMM control-protein annotation, profiling panel (AID 1131).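 Further: z-score merges 667 nm fluorescence with per-spot signal-to-noise over triplicate slides.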 To be noted: fibrinogen-A647 binding fluorescence, higher = more signal.
Assay [13] deals with Follistatin (Homo sapiens) (UniProt P19883). The experiment in a line: FST protein binding to printed compounds – biochemical, small-molecule microarray, 635/667 nm fluorescence, primary screen (AID 1132). The note with it: 635 nm fluorescence, higher = more signal.
Follistatin (Homo sapiens), sequence (P19883 whole entry, looked up): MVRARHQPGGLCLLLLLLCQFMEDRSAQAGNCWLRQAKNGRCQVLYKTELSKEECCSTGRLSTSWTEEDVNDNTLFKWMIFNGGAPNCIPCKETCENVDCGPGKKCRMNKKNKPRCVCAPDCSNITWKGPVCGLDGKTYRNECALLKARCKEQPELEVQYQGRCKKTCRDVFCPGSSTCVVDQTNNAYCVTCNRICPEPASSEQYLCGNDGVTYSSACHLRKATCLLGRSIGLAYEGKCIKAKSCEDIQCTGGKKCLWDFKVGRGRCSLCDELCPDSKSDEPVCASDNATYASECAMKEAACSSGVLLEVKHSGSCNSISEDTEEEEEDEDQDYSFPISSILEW
Assay [14] concerns the target Fibroblast growth factor 2 (Homo sapiens) (UniProt P09038). The experiment in a line: basic fibroblast growth factor binding to printed compounds – biochemical, small-molecule microarray, 635/667 nm fluorescence, primary screen (AID 1133). To be noted: FGF2, fluorescence 635/667, higher = more signal.
Assay [15] is described as follows: JC-1 mitochondrial potential readout, lung cancer cells – cell-based, A549, JC-1 fluorescence, basal, 24 h, 100 nL, profiling panel (AID 1138).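 Further: A549 lung adenocarcinoma cells under basal conditions with no added stimulus; test concentration not given here.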 The note with it: higher = more signal.
In the next assay the test system is Lefty1. The experiment in a line: Lefty1 protein binding to printed compounds – biochemical, small-molecule microarray, 635/667 nm fluorescence, primary screen (AID 1139). The note with it: fluorescence 635/667, higher = more signal.
The test system of assay [16] is wheat germ agglutinin (Triticum aestivum), Alexa647-labelled. The experiment in a line: Alexa647-WGA lectin binding to printed small molecules – biochemical, small-molecule microarray, 635/667 nm fluorescence, artefact control for SMM control-protein annotation, profiling panel (AID 1140).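 Further: score merges 667 nm feature emission with signal to noise over triplicate slides.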 The note with it: WGA-A647 binding, 635 nm fluorescence, higher = more signal.

Assay [17] concerns the target Luciferin 4-monooxygenase (Photinus pyralis) (UniProt P08659). As to the kind of experiment: inhibition of purified Photinus pyralis luciferase – biochemical, luminescence, purified enzyme, 2006 set, primary screen (AID 1141).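 Further: cell-free assay with purified firefly luciferase at 100 ng per well in PBS; test concentration not given here.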 To be noted: purified firefly luciferase, SteadyGlo luminescence, 30 min; higher = more signal, called active from +8 up or from −8 down.

Activity calls are given as the source filed them.

Luciferin 4-monooxygenase (Photinus pyralis), sequence (P08659 whole entry, looked up): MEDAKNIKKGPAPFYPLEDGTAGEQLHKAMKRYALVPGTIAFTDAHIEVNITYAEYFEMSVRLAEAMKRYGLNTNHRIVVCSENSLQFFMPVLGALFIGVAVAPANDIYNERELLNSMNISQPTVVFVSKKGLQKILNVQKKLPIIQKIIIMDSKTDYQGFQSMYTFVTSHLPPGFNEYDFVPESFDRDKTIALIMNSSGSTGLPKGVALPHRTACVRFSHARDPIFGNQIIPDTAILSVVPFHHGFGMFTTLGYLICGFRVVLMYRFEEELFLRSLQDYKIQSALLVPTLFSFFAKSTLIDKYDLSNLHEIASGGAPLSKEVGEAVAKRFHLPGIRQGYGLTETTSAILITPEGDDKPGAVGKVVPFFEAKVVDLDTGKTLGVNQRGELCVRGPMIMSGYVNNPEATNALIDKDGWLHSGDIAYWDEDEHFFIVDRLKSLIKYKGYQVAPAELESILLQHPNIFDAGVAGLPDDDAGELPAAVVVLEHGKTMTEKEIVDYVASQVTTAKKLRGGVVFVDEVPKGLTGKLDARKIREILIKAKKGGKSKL
Fibroblast growth factor 2 (Homo sapiens), sequence (P09038 whole entry, looked up): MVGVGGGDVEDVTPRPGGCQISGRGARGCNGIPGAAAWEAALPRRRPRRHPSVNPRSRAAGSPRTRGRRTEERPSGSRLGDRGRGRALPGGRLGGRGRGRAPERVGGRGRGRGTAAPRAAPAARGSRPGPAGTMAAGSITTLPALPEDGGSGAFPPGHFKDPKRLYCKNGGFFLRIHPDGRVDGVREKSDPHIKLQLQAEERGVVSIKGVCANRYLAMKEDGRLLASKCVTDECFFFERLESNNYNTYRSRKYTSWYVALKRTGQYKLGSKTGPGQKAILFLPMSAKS
Albumin (Bos taurus), sequence (P02769 whole entry, looked up): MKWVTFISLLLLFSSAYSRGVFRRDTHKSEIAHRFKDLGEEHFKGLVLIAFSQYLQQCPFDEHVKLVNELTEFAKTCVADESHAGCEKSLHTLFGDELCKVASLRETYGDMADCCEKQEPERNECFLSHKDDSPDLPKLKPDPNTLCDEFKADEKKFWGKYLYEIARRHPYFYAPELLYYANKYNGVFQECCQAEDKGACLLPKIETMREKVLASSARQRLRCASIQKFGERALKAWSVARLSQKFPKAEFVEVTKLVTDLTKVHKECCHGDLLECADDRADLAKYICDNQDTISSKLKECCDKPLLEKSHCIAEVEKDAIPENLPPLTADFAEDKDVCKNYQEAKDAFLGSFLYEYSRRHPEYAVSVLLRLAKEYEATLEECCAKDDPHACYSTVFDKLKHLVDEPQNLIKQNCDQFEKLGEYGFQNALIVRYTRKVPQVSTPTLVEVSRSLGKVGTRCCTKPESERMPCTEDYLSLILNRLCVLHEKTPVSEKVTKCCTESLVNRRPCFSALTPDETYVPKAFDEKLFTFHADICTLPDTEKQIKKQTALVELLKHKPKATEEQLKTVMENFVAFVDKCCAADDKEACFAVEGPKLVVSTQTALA
Concanavalin-A (Canavalia ensiformis), sequence (P02866 whole entry, looked up): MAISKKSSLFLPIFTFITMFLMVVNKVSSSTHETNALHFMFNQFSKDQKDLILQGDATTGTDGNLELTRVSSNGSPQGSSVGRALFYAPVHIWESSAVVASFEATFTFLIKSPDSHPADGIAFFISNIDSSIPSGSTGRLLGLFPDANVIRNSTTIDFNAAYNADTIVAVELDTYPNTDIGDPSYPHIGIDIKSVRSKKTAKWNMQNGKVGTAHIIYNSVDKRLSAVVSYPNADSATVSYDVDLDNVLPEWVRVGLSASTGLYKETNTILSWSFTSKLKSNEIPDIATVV

Regarding `C=C(COC)C(=O)CC[C@@H](OC(C)=O)c1ccccc1OCCO`, the composite z-score with Albumin (Bos taurus) was -0.145; in assay [2] it was 0.183; in [3], -0.15; in assay [4], 0.675; in assay [5] it was -0.762; in [6] it was 0.583. Also, the composite z-score with Sam68 (KHDRBS1) was 0.789; in assay [7] it was -0.0113; in assay [8], -0.0386; in assay [9], 0.456; in assay [10], 0.318; in [11], -0.517. In addition, the composite z-score in assay [12] is -0.698; in assay [13] it was 1.15; in assay [14], 1.09; in the assay on Lefty1, 0.791; in [16], 0.523. Besides, in assay [1], the composite Z-score is -0.975 (inactive). Further, the results for the z-score in assay [15] and in [17] were 0.356 and -2.79 (inactive), respectively.
As for `CC(C)=CCCC=C(C)C(O)C1C=CC2C(=O)N(c3ccccc3)C(=O)C2N1Nc1ccc(C#N)cc1` (stereo not given), the composite z-score with Albumin (Bos taurus) is 0.976; in assay [2] it was 0.518; in [3], -0.157; in assay [4] it was 0.596; in assay [5] it was 2.34; in [6], 1.54. Further, the composite z-score with Sam68 (KHDRBS1) is 1.03; in [7], 0.173; in assay [8], 1.11; in [9] it was 1; in assay [10], 1.21; in [11], 0.901. In addition, the composite z-score was determined as 0.972 in assay [12]; 1.31 in [13]; 0.333 in assay [14]; 0.507 in the assay on Lefty1; 1.06 in assay [16]. For the same compound, the composite Z-score in assay [1] was -0.213 (inactive). Further, the figures for the z-score in [15] and in assay [17] were -0.902 and -1.32 (inactive), respectively.
For `CCOC(=O)C[C@H]1[C@H](OC(=O)c2ccccc2-c2ccccc2)[C@@H](NC(=O)c2ccc3ccccc3c2)c2cc(OCCCO)ccc2N1C(=O)Cc1ccc(OC)cc1`, the composite z-score is 0.227 with Albumin (Bos taurus); -0.186 in assay [2]; -0.101 in [3]; -0.165 in assay [4]; 0.14 in [5]; 0.232 in assay [6]. For the same compound, the composite z-score was -0.868 in the assay on Sam68 (KHDRBS1); -0.341 in [7]; -0.12 in assay [8]; -0.262 in [9]; -0.191 in [10]; 0.0564 in assay [11]. Further, the composite z-score was 0.805 in [12]; 0.0992 in [13]; -0.0445 in [14]; -0.0328 in the assay with Lefty1; -0.178 in [16]. Further, in [1], the composite Z-score was 0.25 (inactive). Further, the z-score in assay [15] was 0.847; in [17], -0.146 (inactive).
For the compound `COc1ccc([Si](C)(C)[C@H]2[C@H](CCO)O[C@@]3(C(=O)N(Cc4cccc(N5C(=O)c6ccccc6Oc6ccccc65)c4)c4ccccc43)[C@@H]2C)cc1`, the composite z-score with Albumin (Bos taurus) is 0.446; in assay [2] it was -0.0647; in assay [3], -0.147; in assay [4], 0.287; in assay [5], 0.575; in assay [6], 0.755. Also, the composite z-score with Sam68 (KHDRBS1) is 0.499; in assay [7], -0.122; in [8], 0.843; in assay [9], 0.551; in [10], 0.838; in assay [11], -0.065. Also, the composite z-score in assay [12] was 0.327; in assay [13], -0.424; in [14] it was 0.649; in the assay with Lefty1, -0.351; in assay [16] it was 0.805. Further, the composite Z-score in [1] is 0.142 (inactive). Also, the figures for the z-score in assay [15] and in assay [17] were 0.302 and 0.0939 (inactive), respectively.
`CCCNC(=O)[C@@]1(Sc2ccc(C)cc2)CC(=O)N(Cc2ccccc2Cl)[C@@H]1c1ccc(CO)cc1I`: the composite z-score is -0.266 with Albumin (Bos taurus); 0.965 in [2]; -0.0836 in [3]; 0.529 in [4]; 0.649 in assay [5]; -0.0685 in assay [6]. Also, the composite z-score with Sam68 (KHDRBS1) was -0.169; in assay [7], -1.56; in assay [8], 0.0737; in assay [9], 0.977; in [10], -0.157; in [11] it was 0.313. Also, the composite z-score in assay [12] was 0.22; in [13], -0.328; in [14], -1.08; in the assay with Lefty1, -0.896; in [16], 0.202. In assay [1], the composite Z-score was -0.588 (inactive). The z-score in [15] is 0.685; in assay [17], 0.718 (inactive).
